Unmarked numbers belong to inactive results. Activity calls are given as the source filed them. No stated cut-off is given here; in the data, active means fold change permeability below about 0.7 or above about 1.3; inactive means in between. Residues, ends and D or L forms follow the SMILES beside them. *: point of attachment. Cbz = O=C(OCc1ccccc1)*
Assay: compounds altering in vitro BBB leakiness – cell-based, FITC-avidin fluorescence, HTS, primary screen (AID 1963498); further: test concentration not given here
Settings: brain endothelial barrier, actives lie on both sides

SMILES	fold change permeability
CN1CCN(C2Cc3ccccc3Sc3ccc(Cl)cc32)CC1 (stereo unspecified)	1.2
O=C(c1ccccc1)c1ccc2n1CCC2C(=O)O (stereo unspecified)	2 (active)
Cn1cnc([N+](=O)[O-])c1Sc1ncnc2nc[nH]c12	1.1
COc1ccccc1OCCNCC(O)COc1cccc2[nH]c3ccccc3c12 (stereo unspecified)	1.7 (active)
CC(C)[C@H](NC(=O)OCc1ccccc1)C(=O)N[C@H](C=O)Cc1ccccc1 (Cbz-Val-Phe-aldehyde)	1.4 (active)
CCCCC[C@H](CC(=O)NO)C(=O)N[C@H](C(=O)N1CCC[C@H]1CO)C(C)C	1.2
Nc1nc2[nH]c(=O)cnc2c(=O)[nH]1	1.4 (active)
CC(C)(C)NCC(O)COc1cccc2[nH]c(=O)[nH]c12 (stereo unspecified)	1
O=C(c1cccc(-c2ccc(-c3cn(C(=O)N4CCCCC4c4ccccc4)nn3)cc2)c1)N1CCCCC1 (stereo unspecified)	1.1
COC(=O)C1=C(C)NC(C)=C([N+](=O)[O-])C1c1ccccc1C(F)(F)F (stereo unspecified)	1.1
COc1ccc2c(c1)c(CC(=O)O)c(C)n2C(=O)c1ccc(Cl)cc1	1.7 (active)
O=c1c(O)c(-c2ccc(O)c(O)c2)oc2cc(O)cc(O)c12	0.9
O=C(C1CCCCC1)N1CC(=O)N2CCc3ccccc3C2C1 (stereo unspecified)	1.2
CCc1cccc(N(C)C(N)=Nc2cccc3ccccc23)c1	1.1
CCN(CC)C(=S)SSC(=S)N(CC)CC	1.7 (active)
CN(C)CC[C@@H](c1ccc(Cl)cc1)c1ccccn1	1.1
C[n+]1cc2c3c(ccc2c2ccc4cc5c(cc4c21)OCO5)OCO3	2.1 (active)
Cc1nc2n(c(=O)c1CCN1CCC(c3noc4cc(F)ccc34)CC1)CCCC2O (stereo unspecified)	1
N[C@@H](Cc1cnc[nH]1)C(=O)O	0.9
CCOC(=O)C1=C(C)NC(C)=C(C(=O)OC)C1c1cccc(Cl)c1Cl (stereo unspecified)	1.2
CCc1ccc(OCC(=O)Nc2ccc(F)c([N+](=O)[O-])c2)cc1	1.1
Oc1ccccc1-c1cc(-c2ccccc2F)[nH]n1	1
c1ccc2c(c1)CCCC2C1=NCCN1 (stereo unspecified)	0.7 (active)
c1cnc(N2CCN(Cc3ccc4c(c3)OCO4)CC2)nc1	1
NC1(C(=O)O)CC1	0.9
O=NN(CCCl)C(=O)NCCCl	1

SMILES	fold change permeability
CCCCS(=O)(=O)N[C@@H](Cc1ccc(OCCCCC2CCNCC2)cc1)C(=O)O	1.5 (active)
N#Cc1c(N2CCCC2)nc(N)c2c(N)nc(N3CCCC3)cc12	1.8 (active)
CC(C)Cn1c(=O)n(C)c(=O)c2[nH]cnc21	0.7 (active)
Nc1ccc(-c2ccc3ccccc3n2)cc1	1.1
CC1(C)CC=C(c2cnc3ccccc3c2)c2cc(C(=O)Nc3ccc(C(=O)O)cc3)ccc21	1.1
O=c1oc(Cl)c(Cl)c2ccccc12	1.4 (active)
Cc1ncc(-c2c[nH]c3ccccc23)o1	1.2
Nc1ncnc2c1ncn2[C@@H]1O[C@H](COP(=O)(O)OP(=O)(O)OP(=O)(O)OP(=O)(O)OC[C@@H]2O[C@H](n3cnc4c(N)ncnc43)C(O)[C@@H]2O)[C@H](O)C1O (stereo partly specified)	1
C[C@H]1C[C@H]2[C@@H]3CCC4=CC(=O)C=C[C@]4(C)[C@@]3(Cl)[C@@H](O)C[C@]2(C)[C@@]1(O)C(=O)CO	1.2
NC(=O)c1cnccn1	0.9
Cc1nc2c(OCc3ccccc3)cccn2c1CC#N	0.9
CC(N)=O	0.9
CC1(C)CCC(NC(=O)[C@@H](N)CCC(=O)O)CC1	0.9
Nn1nnc2ccccc21	0.9
Fc1ccc(NC(=S)NCCCn2ccnc2)c(F)c1	0.9
c1ccc(CN2CCC3(CCCc4ccccc43)CC2)cc1	1.6 (active)
Cc1cc(C(C)(C)C)cc(C)c1CC1=NCCN1	2 (active)
O=C(O)/C=C/c1cnc[nH]1	1.4 (active)
Cc1ccc(/C(=C\CN2CCCC2)c2ccccn2)cc1	0.8
COc1cc2c(cc1O)CC[C@@H]1[C@@H]2CC[C@]2(C)[C@@H](O)CC[C@@H]12	1.3 (active)
CC(C)=CCC/C(C)=C/CC/C(C)=C/CSc1ccccc1C(=O)O	1.4 (active)
NCCOc1cc(C(=O)Nc2cc(OCCN)c3ccccc3n2)nc(C(=O)Nc2cc(OCCN)c3ccccc3n2)c1	0.9
CN(C)c1ccccc1CN1CCCN(Cc2ccccc2N(C)C)C1c1ccncc1	1.1
CN1CC(=O)NC1=NC(=O)Nc1cccc(Cl)c1	0.7 (active)
COc1cc2nc(N(C)CCCNC(=O)C3CCCO3)nc(N)c2cc1OC (stereo unspecified)	1
CCN1CCCC1CNC(=O)c1cc(S(=O)(=O)CC)c(N)cc1OC (stereo unspecified)	0.7 (active)

SMILES	fold change permeability
CCCN1C[C@H](CSC)C[C@@H]2c3cccc4[nH]cc(c34)C[C@H]21	1.1
CC1(C)NC(=O)N(c2ccc([N+](=O)[O-])c(C(F)(F)F)c2)C1=O	1.1
CC(=O)Oc1ccccc1C(=O)O	1
O=C(OC1C[C@@H]2CC3C[C@H](C1)N2CC3=O)c1c[nH]c2ccccc12 (stereo partly specified)	0.8
COc1cc2ncnc(Nc3cccc(Br)c3)c2cc1OC	1.1
CNCCC=C1c2ccccc2CCc2ccccc21	1
CC(=O)C(C)=O	1.1
CC[C@H](NC(=O)c1c(C)c(-c2ccccc2)nc2ccccc12)c1ccccc1	1
O=c1c(O)c(-c2ccc(O)cc2O)oc2cc(O)cc(O)c12	0.7 (active)
NNC(=O)CSc1nc2scc(-c3ccccc3)c2c(=O)n1-c1ccccc1	1.2
C[C@]12CC[C@@H]3c4ccc(O)cc4C[C@@H](CCCCCCCCCS(=O)CCCC(F)(F)C(F)(F)F)[C@H]3[C@@H]1CC[C@@H]2O (stereo partly specified)	1
Cc1cc(Cl)ccc1OCCCC(=O)NO	1
NCCCNCCSP(=O)(O)O	0.9
Cn1c(=O)c2[nH]c(C3CCCC3)nc2n(C)c1=O	1.3 (active)
CSC(N)=NCCC[C@H](N)C(=O)O	0.7 (active)
C[C@]12CC[C@@H]3c4ccc(O)cc4CC[C@H]3[C@@H]1[C@@H](O)[C@@H](O)[C@@H]2O	0.8
CN1CCN(C2=Nc3ccccc3Cc3ccccc32)CC1	1.2
CCCCCN(CCCCC)C(=O)C(CCC(=O)O)NC(=O)c1ccc(Cl)c(Cl)c1 (stereo unspecified)	1.4 (active)
N[C@@H](Cc1cc(CP(=O)(O)O)cc(-c2ccccc2Cl)c1)C(=O)O	0.9
CC(=O)C1=C(C)N(c2cccc(C(F)(F)F)c2)C(=O)N[C@@H]1c1ccc(C#N)nc1	1.1
COc1ccc(-c2ccc(N)[n+](CCCC(=O)O)n2)cc1	0.8
C[C@@](Cc1ccc(O)c(O)c1)(NN)C(=O)O	1.2
O=C(c1cc(O)c(O)c([N+](=O)[O-])c1)c1ccccc1F	1.7 (active)
CCCCCN=C(N)N/N=C/c1c[nH]c2ccc(OC)cc12	0.9

From PubChem BioAssay
